High-throughput results (PubChem)
The sample as a whole holds a higher share of hits than the screen did.
APEX1 inh = qHTS Assay for Inhibitors of the Human Apurinic/apyrimidinic Endonuclease 1 (APE1). DNA repair nuclease/redox regulator APEX1 (Homo sapiens), P27695. recombinant APE1, TAMRA/BHQ-2 abasic DNA cleavage fluorescence. Potency, µM (titrated, usually from 65.8 µM), inactives show at the top dose activity change, negative = inhibition, most hits filed as inhibitors. 350,000 tested, 0.35% active. AID 2517, 2012;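 also: plate controls were vehicle for no effect and reference inhibitor for full effect; nearly all actives have a fitted effect of over 55% in size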
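Quantitative HTS: incision of a TAMRA/BHQ-2 double-stranded substrate bearing a tetrahydrofuran abasic site by 0.75 nM APE1 raises fluorescence. Substrate 50 nM final, added after 15 min compound preincubation at room temperature; progress as third-minus-first kinetic read difference.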
RECQ1 helicase = qHTS Assay for Inhibitors of RecQ-Like Dna Helicase 1 (RECQ1) | 240,000 tested, 0.54% active | Potency, µM (highest dose often 57.3 µM), for inactives: at the top dose activity, negative = inhibition, usual class: inhibitors | RECQ1 DNA unwinding, red fluorescence kinetic read | ATP-dependent DNA helicase Q1 (Homo sapiens), P46063 | AID 2549, 2010;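 also: plate controls were vehicle for no effect and no enzyme for full effect; nearly all actives have a fitted effect of over 30% in size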
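RECQ1T1 50 nM; forked duplex (20 bp + 30-nt ss tails) 200 nM, ATP 2 mM final; pH 8.0, 2 mM MgCl2, 2.5 ug/ml poly(dI-dC); 15 min compound preincubation; discontinuous kinetic read over 2 h at RT.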
KDM4E inh = qHTS Assay for Inhibitors of Human Jumonji Domain Containing 2E (JMJD2E); Lysine-specific demethylase 4E (Homo sapiens), B2RXH2; JMJD2E catalytic domain, FDH-coupled NADH fluorescence (FDH is formaldehyde dehydrogenase); Potency, µM (titrated, usually from 57.1 µM), without a hit: at the highest dose activity change, negative = inhibition, most hits filed as inhibitors; 230,000 tested, 1.6% active; AID 2147, 2009; active = well fitted inhibition curve with a large enough effect, not every such curve was filed as active; inconclusive = small, poorly fitted or top-dose-only effect, or another doubt; inactive = no such curve, though single readings can be large or run the other way;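 also: 0% = wells with enzyme and -100% = buffer wells without enzyme; nearly all actives have a fitted effect of over 50% in size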
TDP1 inh = qHTS Assay for Inhibitors of Tyrosyl-DNA Phosphodiesterase (TDP1) | 350,000 tested, 0.28% active | Tyrosyl-DNA phosphodiesterase 1 (Homo sapiens), Q9NUW8 | AID 485290, 2010 | Potency, µM (highest dose often 130 µM), inactives show at the top dose activity change, negative = inhibition, actives largely listed as inhibitors | recombinant TDP1, AlphaScreen DNA substrate cleavage; also: nearly all actives have a fitted effect of over 40% in size
Target sequence (Q9NUW8 whole entry, looked up): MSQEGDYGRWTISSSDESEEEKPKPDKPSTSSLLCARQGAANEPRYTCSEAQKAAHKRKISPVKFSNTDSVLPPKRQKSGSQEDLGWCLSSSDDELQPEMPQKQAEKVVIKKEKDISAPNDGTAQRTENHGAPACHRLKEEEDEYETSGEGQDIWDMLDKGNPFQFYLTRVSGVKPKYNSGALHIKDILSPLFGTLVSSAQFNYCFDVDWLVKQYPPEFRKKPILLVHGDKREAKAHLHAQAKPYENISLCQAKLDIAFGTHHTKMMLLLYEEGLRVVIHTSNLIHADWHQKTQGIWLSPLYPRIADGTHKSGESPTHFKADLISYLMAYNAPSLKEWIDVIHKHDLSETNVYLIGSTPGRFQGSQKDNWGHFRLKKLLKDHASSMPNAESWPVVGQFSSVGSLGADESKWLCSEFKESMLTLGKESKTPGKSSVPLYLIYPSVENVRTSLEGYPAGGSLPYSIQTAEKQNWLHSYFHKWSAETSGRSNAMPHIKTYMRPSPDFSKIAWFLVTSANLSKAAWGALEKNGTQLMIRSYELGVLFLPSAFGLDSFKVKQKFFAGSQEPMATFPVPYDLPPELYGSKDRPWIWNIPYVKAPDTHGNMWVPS
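Recombinant human Tdp1 (E. coli-expressed, 1 nM final) preincubated with compounds 15 min at room temperature, then 5'-biotin/3'-phosphotyrosine-FITC DNA substrate (15 nM final) added for 5 min. AlphaScreen beads (10 ug/ml final) added 10 min; cleavage lowers signal.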
L3MBTL1 block = qHTS Assay for the Inhibitors of L3MBTL1; Lethal(3)malignant brain tumor-like protein 1 (Homo sapiens), Q9Y468; AlphaScreen L3MBTL1–H3K9me1 peptide binding; Potency, µM (doses to about 57.1 µM), without a hit: top-dose activity, negative = inhibition, usual class: inhibitors; 230,000 tested, 0.66% active; AID 485360, 2010; also: nearly all actives have a fitted effect of over 60% in size
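First, the protein-peptide complex forms for 30 min at room temperature (L3MBTL1 50 nM, biotinylated H3K9me1 peptide 75 nM). Next, compounds are pin-transferred and incubated 30 min. Finally, AlphaScreen beads are added and read after 30 min.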
BLM helicase inh = qHTS Assay for Inhibitors of Bloom's syndrome helicase (BLM). Potency, µM (series often up to 56.1 µM), inactives show top-dose activity change, negative = inhibition, most hits filed as inhibitors. recombinant BLM DNA unwinding, fluorescence dequenching. AID 2528, 2010. RecQ-like DNA helicase BLM (Homo sapiens), P54132. 350,000 tested, 0.2% active;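 also: plate controls were vehicle for no effect and no enzyme for full effect; nearly all actives have a fitted effect of over 35% in size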
Numbers without * were called inactive; i = inactive; ? = inconclusive; . = not tested or not shown; ! = not confirmed by another sample; [ ] = dose if it differs, or a comment. Unless noted, calls follow the shape of the dose curve; as a rule, active = well fitted curve in the direction sought with a large enough effect; inconclusive = small, poorly fitted or top-dose-only effect, or another doubt; inactive = no such curve, though single readings can be large; an effect the other way counts as inactive or inconclusive. Unless noted, % is scaled to controls: 0 for no effect and ±100 for the full control effect; potency is read from the fitted curve at half-maximal effect.

SMILES | APEX1 inh | RECQ1 helicase | KDM4E inh | TDP1 inh | L3MBTL1 block | BLM helicase inh
O=c1c(O[C@H]2O[C@@H](CO)[C@H](O)[C@@H](O)[C@@H]2O)c(-c2ccc(O)cc2)oc2cc(O)cc(O)c12 | 21.2µM* | . | . | -14.3% | -13.0% | .
COc1cc2c(-c3ccc(O)cc3)nc3c(c(C)nn3-c3ccccc3)c2cc1OC | 4.2% | -1.4% | ? | ? | 6.8% | 14.1µM*
C=C(C(C)=O)C(O)/C=C/c1ccco1 (centres undefined) | ? | ? | -4.3% | 11.2µM* | . | -14.2%
COc1cc(OC)c(OC)cc1/C=N/NC(=O)c1ccc(=O)n(C)c1 | -4.5% | -7.8% | -21.0% | 2.3% | 6.7% | -2.7%
COc1ccc2c(c1)OC/C(=C\c1ccc(OC)c(O)c1)C2=O | ? | -0.8% | 20µM* | 14.7%[56.1 µM] | . | -12.1%
COc1ccc(NC(=O)COC(=O)c2ccc(C)c(S(=O)(=O)N3CCCCC3)c2)cc1 | -41.1% | . | . | 39.8µM* | -8.5% | .
COCCCNC(=S)N/N=C/c1ccc(O)cc1O | 0.2% | -6.1% | 17.8µM* | . | ? | -7.3%
CC/C=C\C/C=C\C/C=C\CCCCCCCC(=O)O | -35.2% | 1.78µM*! | ? | 5.01µM*! | ? | ?
COCCN(CCOC)Cc1c(O)ccc2c1O/C(=C\c1ccco1)C2=O | -15.6% | . | . | . | . | -11.6%
COc1cc(-c2csc(C)n2)ccc1O | -2.0% | ? | 3.3% | -2.3% | . | -1.4%
Cc1cc(C)cc(C(=O)Nc2ccc(-c3nc4ncccc4o3)cc2)c1 | . | . | . | 4.2% | . | -10.2%
Cc1nc2nc(-c3ccccc3)cc(=O)n2[nH]1 | 0.0% | -1.1% | -13.3% | 3.1% | . | 1.8%
CCOC(=O)c1c(NC(=O)C2C3C=CC(C3)C2C(=O)O)sc2c1CCCC2 (centres undefined) | 4.4% | i | ? | 6.0% | 0.6% | 2.5%
COc1ccc(C2Nc3ccccc3C(=O)N2CCc2ccccc2)cc1COc1ccc(NC(C)=O)cc1 (centres undefined) | . | . | . | 0.5% | . | .
COc1ccc(OC)c(NC(=O)C(OC(=O)CNC(=O)c2ccccc2)c2ccccc2)c1 (centres undefined) | . | . | . | 0.8% | . | .
Cc1c(C)c2ccc(O[C@@H]3O[C@H](CO)[C@H](O)[C@H](O)[C@H]3O)cc2oc1=O | 1.8% | . | . | . | . | 1.2%
COc1cccc(/C=N/NC(=O)CSc2nnc(C)n2-c2ccccc2)c1O | -2.7% | -7.9% | 28.2µM* | -10.3% | 14.3% | 1.2%
COc1cc2cc(Oc3ccc4ccc(=O)oc4c3)c(=O)oc2cc1O[C@@H]1O[C@H](CO)[C@@H](O)[C@H](O)[C@H]1O | -39.0% | . | . | 25.1µM* | 31.6µM* | .
COc1ccc(-c2coc3cc(O)ccc3c2=O)c(OC)c1O | 3.1% | 2.1% | ? | 13.6%[56.1 µM] | . | -1.1%
CC1(C)CC(=O)C2=C(C1)c1c(ccc3ccccc13)NC2c1ccc(C(=O)O)cc1 (centres undefined) | 8.7% | . | . | . | . | -3.0%
CSc1ccc(CNC(=O)C2CCCN(S(=O)(=O)N(C)c3ccc(F)cc3)C2)cc1 (centres undefined) | . | . | . | 4.9% | . | -7.3%
CCC1C/C(=C/c2ccco2)C(=O)/C(=C/c2ccco2)C1 (centres undefined) | ? | ? | -18.6% | 5.3% | 31.6µM* | -19.2%
C[C@@H]1CC2(OC[C@]3(C)O[C@H]23)O[C@H]2C[C@@]3(C)[C@@H]4CC[C@H]5C(C)(C)C(O[C@@H]6OC[C@@H](O)[C@H](O)[C@H]6O)CC[C@@]56C[C@@]46CC[C@]3(C)[C@@H]12 (some centres undefined) | -4.0% | 1.1% | . | 12.1% | . | .
c1nc(NC2CCCCCC2)c2[nH]cnc2n1 | 141µM* | -1.8% | -12.0% | 5.3% | -12.8% | 3.7%
COCCN(CC(=O)Nc1cccc(C)c1C)C(=O)c1cc2c(s1)CCC2 | 15µM* | . | . | 22.4µM* | -24.8% | .
SMILES | APEX1 inh | RECQ1 helicase | KDM4E inh | TDP1 inh | L3MBTL1 block | BLM helicase inh
Cc1ccc(/C=[N+](\[O-])c2ccc(N(C)C)cc2)c2nsnc12 | -3.7% | -11.6% | 14.1µM* | 8.4% | ? | -8.6%
O=C1c2ccccc2C(=O)N1c1cncc2ccccc12 | . | . | . | 3.4% | . | .
CCc1cnc2c(c1SCC(=O)NCc1ccc(F)cc1)c(=O)n(C)c(=O)n2C | . | . | . | 0.0% | . | 0.3%
COc1cccc(NS(=O)(=O)c2ccc3c(c2)C2C=CCC2C(c2ccc(C(=O)O)cc2)N3)c1 (centres undefined) | -5.3% | -9.4% | ? | 5.3% | 10µM* | -22.5%
O=C(O)CCCCCNC(=O)CSc1nnc(-c2ccc([S+](=O)([O-])N3CCCC3)cc2)n1-c1ccccc1 | 42.8% | . | . | . | . | .
Cc1nn(C(=O)c2ccccc2)c(C)c1Sc1ccc(Cl)cc1 | . | . | . | -1.3%[12.3 µM] | . | -3.6%
CC1=C(CC(=O)O)c2cc(F)ccc2/C1=C\c1ccc(S(C)=O)cc1 (centres undefined) | -1.5% | -0.2% | 35.5µM*! | 9.5%[56.1 µM] | . | ?
O=C(COC(=O)c1ccc(Cl)c(S(=O)(=O)N2CCCC2)c1)NCc1ccccc1 | 7.52µM* | . | . | 35.5µM* | -12.8% | .
COc1cc(NC(=O)c2cnc(N)s2)cc(C(=O)Nc2cccc(C(F)(F)F)c2)c1 | -5.2% | i | 20µM* | -8.3% | . | -13.2%
NC(=O)c1cc[n+](CC2=C(C(=O)[O-])N3C(=O)[C@@H](NC(=O)Cc4cccs4)[C@H]3SC2)cc1 | -2.8%[21 µM] | . | . | . | . | .
COC(=O)c1ccc2c(c1)C(C)(C)C(/C=C/c1ccc(OC)c(OC)c1OC)=[N+]2C | -6.5% | ? | -160.8% | 5.8% | -0.6% | -17.5%
CCCc1cc(F)c(S(=O)(=O)N2CCN(S(=O)(=O)c3ccc4c(c3)OCCO4)CC2)cc1F | . | . | . | -0.5% | . | .
O=C(CSCc1ccc(Cl)cc1)N/N=C/c1ccc(OCC(=O)Nc2ccccc2)cc1 | 13.1% | i | 2.5% | -2.9% | 4.9% | -11.4%
Cc1cccc(/C=N\NC(=O)c2ccc(Cl)cc2)c1O | -6.3% | -1.6% | 15.8µM* | 6.0% | -13.2% | -4.2%
COc1cc(O)c2c(=O)c(O)c(-c3ccc(O)c(O)c3)oc2c1 | ? | ? | 22.4µM* | 9.5% | . | -17.3%
